These results are taken from PubChem BioAssay (EPA / NIEHS).

The target of assay [1] is Transcription factor E2F1 (Homo sapiens) (UniProt Q01094). The assay is described as follows: ATG_E2F_CIS: Attagene CIS-FACTORIAL HepG2 Assay for human E2F Transcription Factor 1 (AID 2282935). The conditions noted are these: HepG2 Attagene cis-reporter, E2F reporter RNA transcripts; actives raise or lower the signal. The procedure, abridged: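 Cis-element reporter mRNA induction in transiently transfected HepG2, 24 h exposure. Activity fitted in both directions relative to DMSO negative control.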
Sequence of Transcription factor E2F1 (Homo sapiens) (Q01094 whole entry, looked up): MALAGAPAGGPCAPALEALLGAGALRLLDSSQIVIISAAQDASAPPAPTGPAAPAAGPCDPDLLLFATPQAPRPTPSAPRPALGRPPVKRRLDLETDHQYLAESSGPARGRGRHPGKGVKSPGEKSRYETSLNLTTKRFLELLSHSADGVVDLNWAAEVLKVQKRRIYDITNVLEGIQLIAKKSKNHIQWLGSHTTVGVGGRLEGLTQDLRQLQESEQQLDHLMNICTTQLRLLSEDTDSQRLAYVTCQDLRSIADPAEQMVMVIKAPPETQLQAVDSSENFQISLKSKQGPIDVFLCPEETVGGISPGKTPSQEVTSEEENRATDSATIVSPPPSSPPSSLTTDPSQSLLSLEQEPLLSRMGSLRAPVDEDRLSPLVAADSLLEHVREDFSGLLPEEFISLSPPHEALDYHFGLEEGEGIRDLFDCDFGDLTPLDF

Assay [2] in a line: ATG_E_Box_CIS: Attagene CIS-FACTORIAL HepG2 Assay for human Enhancer Box (E-box) (AID 2282936). The conditions noted are these: HepG2 E-box cis-reporter transcription, actives raise or lower the signal. The gist of the method:
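Cells: HepG2 (human liver), transient MRTU transfection. Exposure 24 h. RNA → oligo(dT) RT → PCR → 6-FAM label → HpaI → CE. Activity fitted both directions relative to DMSO.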

Assay [3] is described as follows: ATG_M_61_CIS: Attagene CIS-FACTORIAL HepG2 Assay for M61 Transcription Factor (Internal Marker) (AID 2282937). The conditions noted are these: HepG2 Attagene CIS-FACTORIAL M61 internal marker reporter; actives raise or lower the signal. The gist of the method:
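This endpoint serves as an internal background control within a multiplexed HepG2 cis-reporter panel. Cells are exposed for 24 h; reporter mRNA is amplified, fluorescently labelled and sized by capillary electrophoresis, with DMSO as negative control.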

Assay [4] in a line: ATG_EGR_CIS: Attagene CIS-FACTORIAL HepG2 Assay for human Early Growth Response 1 (EGR1) (AID 2282938). The conditions noted are these: HepG2 Attagene CIS-FACTORIAL EGR reporter mRNA; actives raise or lower the signal. The gist of the method: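 HepG2, transient MRTU transfection (cis promoters), 24 h compound. RNA → RT (oligo-dT) → PCR → 6-FAM labelling → HpaI cut → CE fluorescence. Bidirectional fit, DMSO baseline.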

A short description of assay [5]: ATG_M_19_CIS: Attagene CIS-FACTORIAL HepG2 Assay for M19 Transcription Factor (Internal Marker) (AID 2282939). The conditions noted are these: HepG2 Attagene CIS-FACTORIAL M19 internal marker reporter; actives raise or lower the signal. The gist of the method: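 HepG2, MRTU transient transfection, 24 h dosing. Total RNA → RT-PCR → 6-FAM primer extension → HpaI digest → CE fluorescence. Bidirectional curve fit, DMSO negative control.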

Assay [6] in a line: ATG_ERE_CIS: Attagene CIS-FACTORIAL HepG2 Assay for Estrogen Response Element (ERE) (AID 2282940). The conditions noted are these: HepG2 ERE cis-reporter, Attagene RNA transcript; actives raise or lower the signal. The procedure, abridged:
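After a 24 h chemical treatment, RNA from reporter-transfected HepG2 cells is reverse-transcribed, PCR-amplified and fluorescently labelled. Fragments separated by capillary electrophoresis give reporter signal; DMSO serves as negative control.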

The nature of assay [7]: ATG_Ets_CIS: Attagene CIS-FACTORIAL HepG2 Assay for human Erythroblast Transformation Specific (ETS) (AID 2282941). The conditions noted are these: HepG2 ETS cis-reporter transcription, actives raise or lower the signal. The procedure, abridged:
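After transient cis-reporter transfection, HepG2 cells receive test chemical for 24 h. Reporter mRNA levels, measured by RT-PCR and capillary electrophoresis fluorescence, are analysed bidirectionally relative to the DMSO baseline.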

Assay [8] addresses Hepatocyte nuclear factor 3-beta (Homo sapiens) (UniProt Q9Y261). As to the kind of experiment: ATG_FoxA2_CIS: Attagene CIS-FACTORIAL HepG2 Assay for human Forkhead box A2 (FOXA2) (AID 2282942). The conditions noted are these: HepG2 cis-reporter transcription factor activity, 24 h; actives raise or lower the signal. The gist of the method: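 Cells: HepG2, transient multiplex reporter transfection. Exposure 24 h. Detection: reporter-specific RT-PCR, fluorescent labelling, restriction digest, capillary electrophoresis. Analysis: bidirectional curve fit, DMSO as negative control.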

Assay [9] can be described thus: ATG_FoxO_CIS: Attagene CIS-FACTORIAL HepG2 Assay for human Forkhead box O (FoxO) (AID 2282943). The conditions noted are these: HepG2 Attagene cis-reporter, FoxO element, mRNA; actives raise or lower the signal. The procedure, abridged:
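HepG2, transient MRTU transfection (cis element, endogenous TFs). Dose 24 h. TriZol RNA → oligo(dT) RT → PCR → 6-FAM primer extension → HpaI cut → CE. Gain/loss vs DMSO.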

Assay [10] is described as follows: ATG_GATA_CIS: Attagene CIS-FACTORIAL HepG2 Assay for human GATA Binding Protein (AID 2282944). The conditions noted are these: HepG2 GATA cis-element reporter, Attagene multiplex mRNA; actives raise or lower the signal. The procedure, abridged: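 Cells: HepG2, transiently transfected with cis-regulated reporter transcription units. Exposure: 24 h. Detection: RT-PCR plus capillary electrophoresis of FAM-labeled fragments. Analysis: bidirectional, DMSO as baseline.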

Each structure is given as a SMILES string. Active and inactive are the calls of the source. Rule for the calls: active = hit-call score of the fitted dose curve at least 0.9, where 1 is the maximum; inactive = score below 0.9.

Sequence of Hepatocyte nuclear factor 3-beta (Homo sapiens) (Q9Y261 whole entry, looked up): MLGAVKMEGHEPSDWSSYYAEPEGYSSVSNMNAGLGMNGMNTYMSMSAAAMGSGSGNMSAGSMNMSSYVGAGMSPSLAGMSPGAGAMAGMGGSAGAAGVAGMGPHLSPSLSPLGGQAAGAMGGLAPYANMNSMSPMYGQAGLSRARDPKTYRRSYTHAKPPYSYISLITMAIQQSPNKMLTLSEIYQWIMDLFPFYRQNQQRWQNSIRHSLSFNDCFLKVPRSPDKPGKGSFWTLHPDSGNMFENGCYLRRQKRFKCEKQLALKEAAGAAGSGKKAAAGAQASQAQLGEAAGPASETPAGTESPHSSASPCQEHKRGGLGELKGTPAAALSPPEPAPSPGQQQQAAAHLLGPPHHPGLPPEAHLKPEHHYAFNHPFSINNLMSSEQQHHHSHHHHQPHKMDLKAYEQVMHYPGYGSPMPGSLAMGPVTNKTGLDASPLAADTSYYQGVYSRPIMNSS

Take `CCCCCC#CC(=O)OC`: the outcome in assay [1], in assay [2], in assay [3], in assay [4], in assay [5] and in [6] was inactive. In addition, the compound was classed as inactive in [7], in assay [8], in assay [9] and in assay [10].

Regarding `CCCCCC1C(=O)CCC1CC(=O)OC` (stereo not given), the outcome in assay [1], in assay [2], in assay [3], in assay [4], in assay [5] and in assay [6] was inactive. Besides, the call in assay [7], in assay [8], in [9] and in [10] was inactive.

In the case of `C=C(C)C(=O)OCCC[Si](OC)(OC)OC`, the compound was classed as inactive in assay [1], in assay [2], in assay [3], in assay [4], in assay [5] and in [6]. In addition, the compound was called inactive in [7], in [8], in [9] and in assay [10].

Turning to `CN(C)C`, the compound was called inactive in assay [1], in assay [2], in [3], in assay [4], in assay [5] and in assay [6]. In addition, the compound was classed as inactive in [7], in assay [8], in assay [9] and in assay [10].

Regarding `CCCCCC(=O)O[C@]1(C(C)=O)CC[C@H]2[C@@H]3CCC4=CC(=O)CC[C@]4(C)[C@H]3CC[C@@]21C`, the call in [1], in assay [2], in assay [3], in assay [4], in assay [5] and in assay [6] was inactive. In addition, the compound was called inactive in [7], in assay [8], in assay [9] and in assay [10].

Take `COC(=O)c1cccc(C(=O)OC)c1`: the call in [1], in assay [2], in assay [3], in [4], in [5] and in assay [6] was inactive. Also, the result in [7], in assay [8], in assay [9] and in assay [10] was inactive.

Regarding `NNC(=O)OCc1ccccc1`, the compound was called inactive in assay [1], in [2], in assay [3], in [4], in assay [5] and in [6]. Moreover, the outcome in [7], in [8], in assay [9] and in assay [10] was inactive.

On to `Nc1ccc(O)c(N)c1`, for which the result in assay [1], in [2], in assay [3], in assay [4], in assay [5] and in assay [6] was inactive. The compound was classed as inactive in [7], in assay [8], in [9] and in [10].

Consider `CCCCN(CCO)CCO`, for which the outcome in [1], in assay [2], in assay [3], in assay [4], in assay [5] and in [6] was inactive. The compound was called inactive in [7], in [8], in assay [9] and in assay [10].

As to `CN1CCc2cccc3c2[C@H]1Cc1ccc(O)c(O)c1-3`, the compound was classed as inactive in assay [1], in assay [3], in assay [4], in assay [5], in assay [7] and in assay [8]. The call in assay [9] and in assay [10] was inactive. Also, the AC50 in assay [2] is 2.76 µM (active); in assay [6], 0.386 µM (active).

As for `CC(C)=CC(=O)O`, the result in assay [1], in [2], in [3], in assay [4], in assay [5] and in assay [7] was inactive. Also, the call in assay [8], in assay [9] and in assay [10] was inactive. Also, the AC50 in assay [6] was 7.06 µM (active).

Take `CC(C)(C)C1CCC(O)CC1` (stereo not given): the compound was classed as inactive in [1], in assay [2], in assay [3], in [4], in assay [5] and in [7]. The compound was classed as inactive in [8], in assay [9] and in assay [10]. In assay [6], the AC50 was 32.8 µM (active).

Take `CCCCCCCCCCO[C@@H]1O[C@H](CO)[C@@H](O)[C@H](O)[C@H]1O`: the compound was classed as inactive in assay [1], in assay [2], in assay [3], in assay [4], in [5] and in [6]. Further, the call in assay [7], in [8], in assay [9] and in [10] was inactive.

Consider `CC(=O)c1ccc(O)cc1`, for which the outcome in assay [1], in assay [2], in [3], in [4], in assay [5] and in [7] was inactive. Further, the compound was classed as inactive in [8], in assay [9] and in [10]. Besides, the AC50 in assay [6] was 26.5 µM (active).

For the compound `O=Cc1ccccc1O`, the outcome in [1], in [2], in [3], in [4], in assay [5] and in assay [7] was inactive. The outcome in assay [8], in assay [9] and in assay [10] was inactive. Further, in assay [6], the half-maximal activity concentration (AC50) is 25.2 µM (active).

Regarding `CCCCCCOC(C)=O`, the outcome in assay [1], in assay [2], in assay [3], in [4], in [5] and in [6] was inactive. The result in [7], in assay [8], in assay [9] and in assay [10] was inactive.

In the case of `C=C(C)C(=O)OCCC(C)OC(=O)C(=C)C` (stereo not given), the call in [1], in assay [2], in [3], in [4], in assay [5] and in assay [6] was inactive. In addition, the call in [7], in assay [8], in [9] and in assay [10] was inactive.

As to `CCOC(=O)COC(=O)c1ccccc1C(=O)OCC`, the outcome in assay [1], in assay [2], in assay [3], in assay [4], in [5] and in [6] was inactive. In addition, the compound was classed as inactive in assay [7], in assay [8], in assay [9] and in assay [10].
